Compound activity (PubChem BioAssay)
The full list was thinned out, with hits kept by preference.
HT1080-NT tox: kills 2HG-producing HT-1080-NT fibrosarcoma cells | Potency, µM (top dose mostly 46.1 µM), most hits filed as cytotoxic | AID 686970 | HT-1080-NT fibrosarcoma viability, CellTiter-Glo ATP luminescence, 48 h | 1.6% of 360,000 active;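 also: NT is the 2HG producing partner of a matched IDH1 knockdown line; nearly all actives have a fitted effect of over 55% in size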
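Luminescent CellTiter-Glo readout after 48 hours of compound exposure at 37 degrees C defined viability of HT-1080-NT cells. Activity was normalized to DMSO wells and cell-free media wells; concentration-response curves were fitted and assigned curve classes.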
IL-1B inflam inh: blocks inflammasome-driven IL-1 beta release | THP-1 LPS/ATP IL-1B secretion, AlphaLISA, 16 h; active compounds read low | activity change, % at 57.5 µM | 4.7% of 360,000 active; in the data active = activity change below about -50%; inconclusive = mostly about -30% to -49%
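Secreted IL-1B measured by AlphaLISA bead assay after 16 h compound exposure of THP-1 cells; compounds (final up to 57.5 uM) added 1 h before LPS (250 ng/mL) and ATP (1.25 mM) stimulation; lower signal means less secretion.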
DT40 TDP1 CPT: DT40-hTDP1 cell growth loss with CPT; chicken DT40 Tdp1-/-;hTDP1 cells + 20 nM CPT, ATP luminescence, 48 h; Potency, µM (titrated, usually from 46.2 µM), usual class: inhibitors; 12% of 420,000 active; AID 686979; also: nearly all actives have a fitted effect of over 55% in size
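Chicken DT40 Tdp1-/- cells stably complemented with human TDP1 were seeded at 400 cells/well in medium containing 20 nM camptothecin, exposed to pin-transferred compounds, and grown at 37 °C for at least 48 hr. Viability was read as ATP luminescence.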
ALOX12 inh: inhibitors of human 12S-lipoxygenase ALOX12; P18054; purified 12hLO, xylenol orange hydroperoxide absorbance; Potency, µM (doses to about 108 µM), actives largely listed as inhibitors; 1.1% of 580,000 active
Target sequence (P18054 whole entry, looked up): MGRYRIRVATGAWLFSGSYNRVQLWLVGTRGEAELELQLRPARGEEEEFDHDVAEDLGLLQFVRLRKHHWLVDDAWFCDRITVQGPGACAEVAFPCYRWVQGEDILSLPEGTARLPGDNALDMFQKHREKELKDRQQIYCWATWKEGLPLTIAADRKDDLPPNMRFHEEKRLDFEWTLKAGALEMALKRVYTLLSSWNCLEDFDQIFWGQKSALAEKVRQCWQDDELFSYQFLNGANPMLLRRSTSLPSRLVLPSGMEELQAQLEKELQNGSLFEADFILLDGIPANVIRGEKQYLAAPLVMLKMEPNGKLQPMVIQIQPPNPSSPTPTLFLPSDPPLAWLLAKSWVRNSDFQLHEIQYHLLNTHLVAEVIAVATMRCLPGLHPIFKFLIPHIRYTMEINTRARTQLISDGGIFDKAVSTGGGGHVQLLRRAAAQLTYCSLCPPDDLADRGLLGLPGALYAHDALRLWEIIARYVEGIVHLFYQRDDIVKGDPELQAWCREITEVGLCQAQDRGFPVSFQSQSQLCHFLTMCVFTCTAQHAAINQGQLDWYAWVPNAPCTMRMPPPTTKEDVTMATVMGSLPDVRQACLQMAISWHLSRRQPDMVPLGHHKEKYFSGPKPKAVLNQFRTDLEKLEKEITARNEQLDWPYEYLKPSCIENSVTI
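Purified human 12hLO (150 nM final) in 25 mM Hepes, 0.01% Triton X-100, pH 7.0 was preincubated 15 min at room temperature with compound. Then 40 uM arachidonic acid was added, 30 min. Hydroperoxide was read by Fe-XO absorbance ratio 573/405 nm.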
TDP1 cell noCPT: qHTS for Inhibitors of human tyrosyl-DNA phosphodiesterase 1 (TDP1): qHTS in cells in absence of CPT; DT40 Tdp1-/- hTDP1 cells, no CPT, ATP luminescence, 48 h; Potency, µM (top dose mostly 46.2 µM), usual class: inhibitors; 15% of 420,000 active; also: nearly all actives have a fitted effect of over 55% in size
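Compound effects on proliferation are scored in DT40 Tdp1-/-;hTDP1 cells in the absence of CPT. ATP levels (CellTiter-Glo luminescence) are recorded after a ≥48 hr, 37 °C incubation.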
HT1080 IDH1KD tx: kills HT-1080 cells with IDH1 knockdown; 2% of 360,000 active; AID 686971; HT-1080 IDH1 knockdown viability, ATP luminescence, 48 h; Potency, µM (top dose mostly 46.1 µM), most hits filed as cytotoxic
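IDH1KD HT-1080 cells, 750/well, RPMI + 5% FBS; compound pinned after 2 h settling; 48 h, 37 °C; CellTiter-Glo luminescence; % activity normalised to DMSO and no-cell wells; curves fitted, classed by r2 and efficacy.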
A number is an active result. Unless noted, calls follow the shape of the dose curve; as a rule, active = well fitted curve in the direction sought with a large enough effect; inconclusive = small, poorly fitted or top-dose-only effect, or another doubt; inactive = no such curve, though single readings can be large; an effect the other way counts as inactive or inconclusive.

How did Cc1ccc(Nc2nc(-c3ccc(S(=O)(=O)N4CCOCC4)cc3)cs2)cc1Cl do in these assays?
HT1080-NT tox: 23.1µM; IL-1B inflam inh: inactive; DT40 TDP1 CPT: 4.61µM; ALOX12 inh: inactive; TDP1 cell noCPT: 6.51µM; HT1080 IDH1KD tx: 16.4µM

What do the screens show for `N#Cc1nc(-c2cccc3ccccc23)oc1NCc1ccc(F)cc1`?
ALOX12 inh: inactive

Results for Cc1cccc(-n2c(C)nc3cc(C(=O)NCCC4=CCCCC4)ccc32)c1 ?
DT40 TDP1 CPT: 14.6µM; ALOX12 inh: inactive; TDP1 cell noCPT: inconclusive

How did CNCCCCOc1ccc(C(C)(C)C)cc1Cl do in these assays?
HT1080-NT tox: inactive; IL-1B inflam inh: -55; DT40 TDP1 CPT: inconclusive; ALOX12 inh: inconclusive; TDP1 cell noCPT: inconclusive; HT1080 IDH1KD tx: inactive

Results for O=C(CCC(=O)Nc1cc(C(F)(F)F)ccc1Cl)N/N=C\c1cc([N+](=O)[O-])ccc1O ?
HT1080-NT tox: inconclusive; IL-1B inflam inh: inactive; DT40 TDP1 CPT: 10µM; ALOX12 inh: inactive; TDP1 cell noCPT: 8.2µM; HT1080 IDH1KD tx: inactive

Results for Cc1ccc(-c2cn3c(n2)sc2cc(C(=O)NCCCN4CCCCC4)ccc23)cc1 ?
DT40 TDP1 CPT: 1.3µM; ALOX12 inh: inactive; TDP1 cell noCPT: 1.3µM

How did COCCNC(=O)[C@@H]1C[C@H](Oc2ccccc2)CN1C(=O)COc1ccccc1 do in these assays?
ALOX12 inh: inactive

How did CCOc1ccc(NC(=O)c2sc3nc4c(cc3c2N)CN(Cc2ccccc2)CC4)cc1 do in these assays?
DT40 TDP1 CPT: inconclusive; ALOX12 inh: inactive; TDP1 cell noCPT: inconclusive

What do the screens show for `Cc1ccc(NC(=O)CSc2nncs2)cc1Cl`?
HT1080-NT tox: inactive; IL-1B inflam inh: inactive; DT40 TDP1 CPT: inactive; ALOX12 inh: inactive; TDP1 cell noCPT: inactive; HT1080 IDH1KD tx: inactive

How did Cc1cccc(C)c1-n1nnnc1SCn1nnc2ccccc2c1=O do in these assays?
ALOX12 inh: inactive

What do the screens show for `CC1=C(C(=O)N(C)C)CC(CC(=O)NCC2CCCCC2)C(=O)N1Cc1ccccc1` (stereo not drawn)?
HT1080-NT tox: inactive; IL-1B inflam inh: inactive; DT40 TDP1 CPT: inactive; ALOX12 inh: inconclusive; TDP1 cell noCPT: inactive; HT1080 IDH1KD tx: inactive

Results for CCC(CC)C(=O)N(C)c1c(C)nc2c(OCc3ccc(OC(F)F)cc3)cccn12 ?
HT1080-NT tox: inactive; IL-1B inflam inh: inactive; DT40 TDP1 CPT: 12µM; ALOX12 inh: inactive; TDP1 cell noCPT: 12µM; HT1080 IDH1KD tx: inactive

Results for O=c1cc(-c2ccccc2)nc(N2CCN(Cc3ccccc3)CC2)[nH]1 ?
HT1080-NT tox: inactive; IL-1B inflam inh: inactive; DT40 TDP1 CPT: 18µM; ALOX12 inh: inconclusive; TDP1 cell noCPT: 21µM; HT1080 IDH1KD tx: inactive

Results for CCN1CCOC(=O)C1CC(=O)Nc1ccc(C)c(Cl)c1 (stereo not drawn) ?
DT40 TDP1 CPT: 7.3µM; ALOX12 inh: inactive; TDP1 cell noCPT: 5.8µM

How did CN(C)C1=NC[C@H](Cc2ccccc2)N1CCCC1CCCC1 do in these assays?
HT1080-NT tox: 20.6µM; IL-1B inflam inh: inconclusive; DT40 TDP1 CPT: 16.4µM; ALOX12 inh: inactive; TDP1 cell noCPT: 20.6µM; HT1080 IDH1KD tx: inconclusive

What do the screens show for `CCOC(=O)CNC(=O)C(=O)NCC(=O)OCC`?
ALOX12 inh: inactive

What do the screens show for `CN(C)C(=O)CCc1c(-c2ccc(F)cc2)[nH]c2ccc(F)cc12`?
ALOX12 inh: inactive

What do the screens show for `CCOc1ccc(C2C(C(=O)Nc3ccccc3)=C(C)Nc3nc(-c4ccccc4Cl)nn32)cc1OC` (stereo not drawn)?
DT40 TDP1 CPT: inconclusive; ALOX12 inh: inactive; TDP1 cell noCPT: 18µM

Results for COc1ccc(OC)c(/C(O)=C/C(=O)C(=O)Nc2ccccc2OC)c1 ?
HT1080-NT tox: inactive; IL-1B inflam inh: inactive; DT40 TDP1 CPT: inconclusive; ALOX12 inh: inactive; TDP1 cell noCPT: 18µM; HT1080 IDH1KD tx: inactive
